According to PubChem BioAssay (Tox21):
Where “and” joins values, the source holds several entries; their conditions need not be identical. Identical values can stand only once. Records with an inconclusive call do not appear. More than one record can exist for a structure, and the calls need not agree. Calls of active or inactive are those of the source. Unless noted, calls follow the shape of the full dose curve.

experiment: qHTS assay to identify small molecule antagonists of the estrogen related receptor (ERR) signaling pathway from Tox21 library (AID 1224848; active = well fitted inhibition curve with a large enough effect in the repeat runs; also: nearly all actives have a fitted effect of over 50% in size; also: potency is read from the fitted curve at half-maximal effect); conditions: ERR reporter cell line, luciferase antagonist mode, 18 h; series mostly up to 92.4 µM
Outline: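 Reading was by luminescence 30 min after ONE-Glo addition. Before that, ERR cells at 2,000 per well had rested 6 h at 37 C/5% CO2 and then received pin-tooled compounds in DMSO for 18 h at 37 C.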
% is scaled to controls: 0 for no effect and ±100 for the full control effect.

Compound | Potency
Nc1ccc(O)cc1 | 22.5 µM (active) and inactive
CCN(CC)C(=S)SSC(=S)N(CC)CC | 243 nM (active) and 55.8 nM (active) and 298 nM (active)
CC(C)(C)c1ccc(O)c(C(C)(C)C)c1 | 54.3 µM (active) and 61.1 µM (active)
CC1=C(C=O)C(C)(C)CC=C1 | inactive
COc1ccc(CCN2CCC(Nc3nc4ccccc4n3Cc3ccc(F)cc3)CC2)cc1 | 12.5 µM (active) and 26.6 µM (active)
C[N+]1([O-])CCOCC1 | inactive
Cc1cc(C2(c3cc(C)c(O)cc3C)OS(=O)(=O)c3ccccc32)c(C)cc1O | 61.1 µM (active) and inactive
CC(C)(O)CCC(C)(C)O | inactive
CCCOC(=O)c1cc(O)c(O)c(O)c1 | 48.3 µM (active) and 54.5 µM (active)
O=C(Nc1ccccc1SSc1ccccc1NC(=O)c1ccccc1)c1ccccc1 | 24.5 µM (active) and 43.3 µM (active)
Nc1cc(Cl)c(-c2cc(Cl)c(N)cc2Cl)cc1Cl | 54.4 µM (active) and 61.1 µM (active)
CN(C)c1ccc(C(=C2C=CC(=[N+](C)C)C=C2)c2ccccc2)cc1 | 596 nM (active) [middle of 4 runs]
CCn1c2ccccc2c2cc(N)ccc21 | 34 µM (active)
c1cc(C(c2ccc(OCC3CO3)cc2)C(c2ccc(OCC3CO3)cc2)c2ccc(OCC3CO3)cc2)ccc1OCC1CO1 (stereo not given) | inactive
Cc1cccc(O)c1C | inactive

experiment: qHTS assay to identify small molecule agonists of the estrogen related receptor (ERR) signaling pathway from Tox21 library (AID 1224849); conditions: ERR reporter cell line, ONE-Glo luciferase, 18 h; at 42.5 µM (top of the series); also: nearly all actives have a fitted effect of over 15% in size
Outline: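 Agonist signal is luciferase luminescence from an ERR reporter cell line treated 18 h at 37 C with DMSO-dissolved compounds, read 30 min after ONE-Glo addition at room temperature.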

Compound | activity change, positive = activation
CCN(CC)C(=S)SSC(=S)N(CC)CC | -68.2% (inactive)
COc1ccc(CCN2CCC(Nc3nc4ccccc4n3Cc3ccc(F)cc3)CC2)cc1 | -69.8% (inactive)
Oc1c(Cl)cc(Cl)cc1Sc1cc(Cl)cc(Cl)c1O | -52.3% (inactive)
CN(C)c1ccc(C(=C2C=CC(=[N+](C)C)C=C2)c2ccccc2)cc1 | -66.6% (inactive) and -76.7% (inactive) and -71.5% (inactive)

same assay, conditions: ERR reporter cell line, ONE-Glo luciferase, 18 h; at 92.4 µM (top of the series)

Compound | activity change, positive = activation
Nc1ccc(O)cc1 | -66.4% (inactive)
CCN(CC)C(=S)SSC(=S)N(CC)CC | -75.7% (inactive) and -76.4% (inactive)
CC(C)(C)c1ccc(O)c(C(C)(C)C)c1 | -41% (inactive) and -33.5% (inactive)
CC1=C(C=O)C(C)(C)CC=C1 | 0.302% (inactive)
COc1ccc(CCN2CCC(Nc3nc4ccccc4n3Cc3ccc(F)cc3)CC2)cc1 | -76.4% (inactive)
Oc1c(Cl)cc(Cl)cc1Sc1cc(Cl)cc(Cl)c1O | -60.8% (inactive) and -52.2% (inactive) and -57.2% (inactive)
C[N+]1([O-])CCOCC1 | -0.0985% (inactive)
Cc1cc(C2(c3cc(C)c(O)cc3C)OS(=O)(=O)c3ccccc32)c(C)cc1O | -48.1% (inactive) and -15.2% (inactive)
CC(C)(O)CCC(C)(C)O | -1.25% (inactive)
CCCOC(=O)c1cc(O)c(O)c(O)c1 | -50.8% (inactive) and -46.2% (inactive)
O=C(Nc1ccccc1SSc1ccccc1NC(=O)c1ccccc1)c1ccccc1 | -71.7% (inactive) and -62.7% (inactive)
Nc1cc(Cl)c(-c2cc(Cl)c(N)cc2Cl)cc1Cl | -76.8% (inactive) and -62.3% (inactive)
CN(C)c1ccc(C(=C2C=CC(=[N+](C)C)C=C2)c2ccccc2)cc1 | -71.3% (inactive)
CCn1c2ccccc2c2cc(N)ccc21 | -48% (inactive) and -30.3% (inactive) and -32.3% (inactive)
c1cc(C(c2ccc(OCC3CO3)cc2)C(c2ccc(OCC3CO3)cc2)c2ccc(OCC3CO3)cc2)ccc1OCC1CO1 (stereo not given) | -18.6% (inactive) and 0.394% (inactive)
Cc1cccc(O)c1C | 0.54% (inactive) and 10.2% (inactive)
